NIH3T3 tox – Cytotoxic Profiling in NIH 3T3 Cell Line of Diverse Libraries Using Quantitative High-Throughput Screening. Potency, µM (doses to about 96.7 µM), usual class: inhibitors. 94,000 tested, 4.3% active. NIH 3T3 viability, CellTiter-Glo ATP luminescence, 48-72 h; also: nearly all actives have a fitted effect of over 55% in size
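Cytotoxicity was measured by CellTiter-Glo ATP luminescence after 48 or 72 h compound exposure at 37 °C. Mouse NIH 3T3 fibroblasts were seeded at 400 cells/well and dosed by 23 nL pin transfer.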
NPR1 antag – Natriuretic polypeptide receptor (hNpr1) antagonism - Primary qHTS | Atrial natriuretic peptide receptor 1 (Homo sapiens), P16066 | HEK293 hNpr1 GloSensor cGMP, ANP-stimulated luminescence | Potency, µM (top dose mostly 46.3 µM), actives largely listed as inhibitors | 76,000 tested, 1.6% active | AID 1347048, 2019; calls by dose curve; also: nearly all actives have a fitted effect of over 60% in size
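HEK293 cells stably expressing human Npr1 and cGMP GloSensor pGS-40F, loaded 2 h with 2% GloSensor reagent, given compound 30 min at room temperature. Luminescence read before and 20 min after 0.1 nM hNppA.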
FLuc inh – Firefly luciferase inhibition profiling of diverse chemical library using quantitative high-throughput screening; purified P. pyralis luciferase, luminescence, biochemical; AID 1347043, 2019; Potency, µM (top dose mostly 115 µM), usual class: inhibitors; 76,000 tested, 2.5% active; also: nearly all actives have a fitted effect of over 65% in size
Target sequence (P08659 whole entry, looked up): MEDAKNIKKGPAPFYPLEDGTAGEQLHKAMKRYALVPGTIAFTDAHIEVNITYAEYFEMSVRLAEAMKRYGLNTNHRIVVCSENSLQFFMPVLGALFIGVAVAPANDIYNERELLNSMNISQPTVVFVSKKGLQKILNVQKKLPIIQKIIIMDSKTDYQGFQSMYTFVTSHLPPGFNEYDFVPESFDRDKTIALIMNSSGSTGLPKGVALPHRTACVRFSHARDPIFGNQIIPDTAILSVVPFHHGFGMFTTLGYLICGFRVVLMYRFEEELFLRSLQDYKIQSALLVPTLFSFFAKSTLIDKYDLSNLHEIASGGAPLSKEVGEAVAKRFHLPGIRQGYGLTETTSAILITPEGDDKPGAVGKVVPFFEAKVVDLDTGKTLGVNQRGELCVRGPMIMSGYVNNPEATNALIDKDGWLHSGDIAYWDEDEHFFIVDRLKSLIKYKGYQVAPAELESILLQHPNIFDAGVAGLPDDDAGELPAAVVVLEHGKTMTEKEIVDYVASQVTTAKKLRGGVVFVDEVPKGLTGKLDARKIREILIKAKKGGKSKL
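Purified P. pyralis luciferase (10nM final) in 50mM Tris acetate pH 7.5, 10mM Mg acetate, 0.01% Tween-20, 0.05% BSA with 10uM D-luciferin and 10uM ATP. Compounds titrated qHTS. Luminescence imaged on CCD.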
HEK cytotox – Cytotoxic Profiling in HEK 293 Cell Line of Diverse Libraries Using Quantitative High-Throughput Screening. 94,000 tested, 6.6% active. AID 1345083, 2018. HEK 293 viability, ATP luminescence (CellTiter-Glo), 48-72 h. Potency, µM (top dose mostly 115 µM), usual class: inhibitors; also: nearly all actives have a fitted effect of over 60% in size
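Viability of HEK 293 cells, plated at 250 cells/well, was judged by cellular ATP after compound treatment for 48 or 72 hr. Luminescence was imaged 10 min after CellTiter-Glo addition at room temperature.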
Npr1 antag conf – Natriuretic polypeptide receptor (hNpr1) antagonism - Confirmation. shares compounds with NPR1 antag. HEK293 hNpr1 cGMP GloSensor luminescence, ANP-stimulated. Potency, µM (doses to about 57.6 µM), most hits filed as inhibitors. 1,400 tested, 76% active. AID 1347044, 2019; calls by dose curve; also: nearly all actives have a fitted effect of over 70% in size
Npr2 selectivity – Natriuretic polypeptide receptor (hNpr2) antagonism - Subtype selectivity assay; shares compounds with NPR1 antag; HEK293 hNpr2 GloSensor cGMP luminescence, CNP-stimulated; Potency, µM (highest dose often 57.6 µM), usual class: inhibitors; 1,400 tested, 67% active; AID 1347046, 2019; calls by dose curve; also: nearly all actives have a fitted effect of over 70% in size
FLuc counter – Natriuretic polypeptide receptor (hNpr1) antagonism - Confirmation firefly luciferase (FLuc) inhibition counterscreen | Potency, µM (highest dose often 57.6 µM), actives largely listed as inhibitors | 1,400 tested, 0.7% active | purified FLuc enzyme, luminescence, Km substrate | shares compounds with NPR1 antag | AID 1347047, 2019
GloSensor ctrl – Natriuretic polypeptide receptor (hNpr1) antagonism - Counterscreen GloSensor control cell line. shares compounds with NPR1 antag. HEK293 GloSensor cGMP, SNP-stimulated, luminescence. 1,400 tested, 69% active. Potency, µM (top dose mostly 57.6 µM), most hits filed as inhibitors. AID 1347051, 2019; calls by dose curve; also: nearly all actives have a fitted effect of over 70% in size
Hits are given with their value. Shown are actives, neighbours in structure and some others; about 11% of the full set was active somewhere. Unless noted, calls follow the shape of the dose curve; as a rule, active = well fitted curve in the direction sought with a large enough effect; inconclusive = small, poorly fitted or top-dose-only effect, or another doubt; inactive = no such curve, though single readings can be large; an effect the other way counts as inactive or inconclusive.

What do the screens show for `O=C(Cc1ccc(Cl)cc1)N1Cc2ccccc2CC2(CCCN2CC2CCNC2)C1` (configuration not stated)?
NIH3T3 tox: 16µM; HEK cytotox: 28µM; Npr1 antag conf: 22µM; Npr2 selectivity: 6.1µM; FLuc counter: inactive; GloSensor ctrl: inactive

What do the screens show for `Cc1noc(C)c1S(=O)(=O)N1[C@H]2CC[C@@H]1c1cnc(-c3ccccc3)nc1C2`?
NIH3T3 tox: inactive; NPR1 antag: inconclusive; FLuc inh: inactive; HEK cytotox: inconclusive

Results for Nc1cccc(-c2cn(C[C@H]3CC4CCN3C[C@@H]4C(=O)NCc3ccccc3)nn2)c1 (some centres not stated) ?
NIH3T3 tox: inconclusive; NPR1 antag: inactive; FLuc inh: inactive; HEK cytotox: inconclusive

What do the screens show for `CCCCN1CCC2(COC(=O)N2c2ccncc2)C1` (configuration not stated)?
NIH3T3 tox: inconclusive; NPR1 antag: inactive; FLuc inh: inactive; HEK cytotox: inconclusive

How did CCn1ccc(C(=O)N2[C@H]3CC[C@@H]2c2cnc(-c4ccc(F)cc4)nc2C3)n1 do in these assays?
NIH3T3 tox: inactive; NPR1 antag: inactive; FLuc inh: inactive; HEK cytotox: inconclusive

Results for CCCNC(=O)N1CC2CN(C(C)C)CC(C1)O2 ?
NIH3T3 tox: inactive; NPR1 antag: inactive; FLuc inh: inactive; HEK cytotox: inactive

Results for O=C(Cc1ccccc1)N1Cc2ccccc2CC2(CCCN2Cc2ccncc2)C1 (configuration not stated) ?
NIH3T3 tox: inactive; HEK cytotox: inconclusive

How did COc1ccccc1C(=O)N1[C@H]2CC[C@@H]1c1cnc(-c3ccc(F)cc3)nc1C2 do in these assays?
NIH3T3 tox: inconclusive; NPR1 antag: 8.9µM; FLuc inh: inactive; HEK cytotox: inconclusive; Npr1 antag conf: 17µM; Npr2 selectivity: 15µM; FLuc counter: inactive; GloSensor ctrl: 12µM

Screening results from PubChem BioAssay.
